Measurements taken from PubChem BioAssay (Tox21).
Records with an inconclusive call do not appear. Unmarked numbers belong to inactive results. The source made the active and inactive calls. Calls follow the shape of the dose curve; as a rule, active = well fitted activation curve with a large enough effect in the signal ratio in the repeat runs (not every such curve was filed as active); inconclusive = weak or mixed curves; inactive = flat fitted curve, though single readings scatter; the % refers to the signal ratio.

test: qHTS assay to identify small molecule agonists of H2AX (AID 1224845); settings: CHO-K1 phospho-H2AX Ser139 HTRF, 3 h; series mostly up to 154 µM; activation (H2AX phosphorylation): at the top concentration
Excerpt: National Center for Advancing Translational Sciences [NCATS]
NIH Chemical Genomics Center [NCGC]
U.S. Environmental Protection Agency [EPA]
National Institutes of Environmental Health Sciences [NIEHS]
National Toxicology Program [NTP]
U.S. Food and Drug Administration [FDA]
HTRF phospho-H2AX (Ser139) assay (Cisbio Bioassays, US) enables the quantitative detection of the histone variant H2AX when phosphorylated on serine 139. When double-stranded DNA breaks, either by ionizing radiation or endogenous physiological processes, H2AX becomes phosphorylated at Ser139. This phospho-Ser139 serves as a sensitive biomarker for the detection of such breaks, localizing the site of DNA repair. So, HTRF phospho-H2AX Ser139 is a pertinent assay to study genome stability, the cell cycle, DNA repair, and it serves as a biomarker for cancer, and to understand aging. Wild type CHO-K1 cells were used to identify the inducers of Phospho-H2AX Ser 139 from the Tox21 10K compound collections.
Tox21 Assay Protocol Summary:
The CHO-K1 cells suspended in culture medium containing 10% FBS were dispensed at 1000 cells/ 3 ul/well in 1536-well white wall/solid bottom plates (Greiner Bio-One North America, NC) using a Multidrop Combi (Thermo Fisher Scientific Inc., Waltham, MA). After the assay plates were incubated at 37C overnight, 23 nl of compounds at 15 concentrations (from 5-48 columns) or positive control (from 1 to 4 columns) were transferred to the assay plates using a Pintool station (Wako, San Diego, CA) into each well resulting in a final DMSO concentration of 0.76%. After 3hr incubation at 37C, 1 uL/well Supplemented Lysis buffer (diluted 100 fold blocking reagent in lysis buffer) (HTRF Phospho-H2A.X (S139) Assay kit from Cisbio US Inc., Bedford, MA) was added using a Flying Reagent Dispenser (FRD) (Aurora Discovery, CA). After 10sec spin at 1000 rpm in a plate centrifuge, the assay plates were incubated at room temperature for 30 min. Then followed by the addition of 1 uL/well detection buffer (containing a mixture of two antibodies, one labeled with cryptate, Anti pH2AX (S139)-K and another labeled with d2, Anti H2AX-d2) using FRD. After incubation at room temperature for 24 hr, the time resolved fluorescence at excitation 320 nm and emissions at 665 nm and 620 nm was measured using an Envision plate reader (PerkinElmer, Waltham, MA).
% is scaled to controls: 0 for no effect and ±100 for the full control effect; potency is read from the fitted curve at half-maximal effect.

SMILES | activation (H2AX phosphorylation) | Potency
CCN(CC)c1cccc(C)c1 | 1.91% | –
CCCCCCCCCCCCCCNCCO | – | 43.8 µM (active)
CC(COC(=O)c1ccccc1)OC(=O)c1ccccc1 (stereo not given) | -2.67% | –
CCCCCCCCCCCCOC(=O)c1cc(O)c(O)c(O)c1 | – | 11.3 µM (active)
O=C(Nc1ccc(Cl)cc1)Nc1ccc(Cl)c(C(F)(F)F)c1 | 0.5% [at 70.9 µM] | –
CCOC(=O)C1=C(C)NC(C)=C(C(=O)OCC)C1c1ccccc1/C=C/C(=O)OC(C)(C)C | -7.8% [at 70.9 µM] | –
CCCCNc1c(C(=O)OCC)c(C)nc2c1cnn2CC | 1.17% [at 70.9 µM] | –
[O]=[Zr] | 0.479% | –
CCCCCCCCCCCCCC[n+]1ccccc1 | -5.74% | –
CO[Si](CCCNCCNCCN)(OC)OC | 1.65% | –
C/C=C/CO | -2.23% | –
COc1cccc(CCc2ccccc2OCC(CN(C)C)OC(=O)CCC(=O)O)c1 (stereo not given) | -3.09% [at 70.9 µM] | –
NC(=O)c1ccccc1N | -1.37% | –
Oc1ccc(-c2ccccc2)c(Cl)c1 | 0.165% | –
CCCC(O)C(O)CO (stereo not given) | -0.652% | –
CC[N+](CC)(CC)Cc1ccccc1 | 2.57% | –
OCCCS | -1.81% | –
ClC/C=C\CCl | -0.213% | –
CCNc1nc(NC(C)CC)nc(OC)n1 (stereo not given) | 0.251% | –
CCO[Si](CCCSSSSCCC[Si](OCC)(OCC)OCC)(OCC)OCC | 1.33% | –

SMILES | activation (H2AX phosphorylation) | Potency
O=S(O)O | -2.47% [at 31.6 µM] | –
Cc1cncc(C)c1 | -0.274% | –
Brc1ccccn1 | -0.133% | –
CC(=O)c1ccccc1N | -2.23% | –
CC(=O)C=O | -0.783% | –
Cc1cccc(Br)c1 | 1.29% | –
O=Cc1ccc(F)cc1 | -0.8% | –
CC(C)N=C(N)/N=C(\N)Nc1ccc(Cl)cc1 | -0.271% [at 70.9 µM] | –
C(=C/c1ccccc1)/c1ccccc1 | 3.39% | –
CC(C)=C1CC[C@@H](C)CC1=O | -1.09% | –
Clc1nc2ccccc2s1 | 0.517% | –
CC1=CCC(=O)O1 | -5.19% | –
CCCC(C)CCC(C)=O (stereo not given) | -0.0635% | –
Cn1cnc2ncnc(N)c21 | 2.12% [at 70.9 µM] | –
CO[Si](CCC1CCC2OC2C1)(OC)OC (stereo not given) | -5.66% | –
CC(C)(C)c1cc(/C=C2\SC(=N)NC2=O)cc(C(C)(C)C)c1O | 2.68% | –
CCc1c(Br)c(Br)c(Br)c(Br)c1Br | -5.93% | –
Oc1c(Br)cc(Br)c2cccnc12 | – | 55.2 µM (active)
CCCCOCC | -0.696% | –
Cc1cc(C)c(C=O)c(C)c1 | 0.954% | –
